The results in this text go back to PubChem BioAssay (EPA / NIEHS).

Calls of active or inactive are those of the source. The calls were made as follows: active = hit-call score of the fitted dose curve at least 0.9, where 1 is the maximum; inactive = score below 0.9.

Read-out in experiment [1]: Interleukin-8 (IL8), CXCL8 (gene 3576)
Description: BSK_CASM3C_IL8: BioMAP Diversity Plus: CASM3C Assay for Interleukin-8 (IL8) Biomarker Activity (AID 2283042).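 Also: IL-8 protein level quantified by ELISA.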 As to conditions: primary human coronary artery smooth muscle cells; actives raise or lower the signal.

Read-out in experiment [2]: Human Leukocyte Antigen - DR isotype (HLADR), HLA-DRA (gene 3122)
Kind of experiment: BSK_CASM3C_HLADR: BioMAP Diversity Plus: CASM3C Assay for Human Leukocyte Antigen - DR isotype (HLADR) Biomarker Activity (AID 2283043).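 Also: cell-surface HLA-DR protein level quantified by ELISA.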 As to conditions: primary human coronary artery smooth muscle cells; actives raise or lower the signal.

Read-out in experiment [3]: Macrophage colony-stimulating factor (MCSF), CSF1 (gene 1435)
Kind of experiment: BSK_CASM3C_MCSF: BioMAP Diversity Plus: CASM3C Assay for Macrophage colony-stimulating factor (MCSF) Biomarker Activity (AID 2283044).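 Also: M-CSF protein amount quantified by ELISA after 24 h exposure.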 The following applies: primary human coronary artery smooth muscle cells; actives raise or lower the signal.

Read-out in experiment [4]: Low-density lipoprotein receptor (LDLR), LDLR (gene 3949)
Description: BSK_CASM3C_LDLR: BioMAP Diversity Plus: CASM3C Assay for Low-density lipoprotein receptor (LDLR) Biomarker Activity (AID 2283045).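 Also: LDLR protein level on the cell surface quantified by ELISA.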 As to conditions: primary human coronary artery smooth muscle cells; actives raise or lower the signal.

Read-out in experiment [5]: Monocyte Chemoattractant Protein-1 (MCP1), CCL2 (gene 6347)
Description: BSK_CASM3C_MCP1: BioMAP Diversity Plus: CASM3C Assay for Monocyte Chemoattractant Protein-1 (MCP1) Biomarker Activity (AID 2283046).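 Also: MCP-1 level quantified by ELISA 24 h after dosing.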 The following applies: primary human coronary artery smooth muscle cells; actives raise or lower the signal.

The nature of experiment [6]: BSK_CASM3C_Proliferation: Cell Proliferation Assessment in the BioMAP Diversity Plus: CASM3C Assay (AID 2283047).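 Also: sulforhodamine B total protein stain as relative cell number at 560 nm; sub-confluent cells exposed 48 h before staining; fitted both ways against DMSO so gain or loss of cell number.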 The following applies: primary human coronary artery smooth muscle cells.
Read-out in experiment [7]: Monokine induced gamma interferon (MIG), CXCL9 (gene 4283)
Kind of experiment: BSK_CASM3C_MIG: BioMAP Diversity Plus: CASM3C Assay for Monokine induced gamma interferon (MIG) Biomarker Activity (AID 2283048).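 Also: MIG protein level measured by ELISA.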 The following applies: primary human coronary artery smooth muscle cells; actives raise or lower the signal.

Read-out in experiment [8]: serum amyloid A (SAA), SAA1 (gene 6288)
Description: BSK_CASM3C_SAA: BioMAP Diversity Plus: CASM3C Assay for serum amyloid A (SAA) Biomarker Activity (AID 2283049).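 Also: SAA protein level quantified by ELISA.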 As to conditions: primary human coronary artery smooth muscle cells; actives raise or lower the signal.

Experiment [9] can be described thus: BSK_CASM3C_SRB: Viability Assessment in the BioMAP Diversity Plus: CASM3C Assay (AID 2283050).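 Also: total protein by SRB staining as cytotoxicity measure in parallel cultures.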 As to conditions: primary human coronary artery smooth muscle cells.
Read-out in experiment [10]: Thrombomodulin, THBD (gene 7056)
Kind of experiment: BSK_CASM3C_Thrombomodulin: BioMAP Diversity Plus: CASM3C Assay for Thrombomodulin Biomarker Activity (AID 2283051).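 Also: thrombomodulin protein level measured by ELISA 24 h after dosing.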 As to conditions: primary human coronary artery smooth muscle cells; actives raise or lower the signal.

Read-out in experiment [11]: Tissue Factor, F3 (gene 2152)
Description: BSK_CASM3C_TissueFactor: BioMAP Diversity Plus: CASM3C Assay for Tissue Factor Biomarker Activity (AID 2283052).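 Also: cell surface tissue factor protein level read by ELISA.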 As to conditions: primary human coronary artery smooth muscle cells; actives raise or lower the signal.

Read-out in experiment [12]: Interferon-gamma inducible Protein 10 (IP10), CXCL10 (gene 3627)
Description: BSK_hDFCGF_IP10: BioMAP Diversity Plus: hDFCGF Assay for Interferon-gamma inducible Protein 10 (IP10) Biomarker Activity (AID 2283053). As to conditions: primary human foreskin fibroblasts; actives raise or lower the signal. The gist of the method: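 Human foreskin fibroblast primary cells (hDFCGF system) were dosed with chemical and assayed at 24 h; IP-10 measured by ELISA. Activity fitted bidirectionally relative to DMSO negative control as baseline.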

Read-out in experiment [13]: Urokinase-type plasminogen activator receptor (uPAR), PLAUR (gene 5329)
Kind of experiment: BSK_CASM3C_uPAR: BioMAP Diversity Plus: CASM3C Assay for Urokinase-type plasminogen activator receptor (uPAR) Biomarker Activity (AID 2283054).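 Also: cell-surface uPAR protein level quantified by ELISA.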 As to conditions: primary human coronary artery smooth muscle cells; actives raise or lower the signal.

Read-out in experiment [14]: Vascular cell adhesion molecule 1 (VCAM1), VCAM1 (gene 7412)
Description: BSK_CASM3C_VCAM1: BioMAP Diversity Plus: CASM3C Assay for Vascular cell adhesion molecule 1 (VCAM1) Biomarker Activity (AID 2283055).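 Also: VCAM-1 protein level quantified by ELISA on the cells.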 As to conditions: primary human coronary artery smooth muscle cells; actives raise or lower the signal.

Read-out in experiment [15]: Collagen III, COL3A1 (gene 1281)
Kind of experiment: BSK_hDFCGF_CollagenIII: BioMAP Diversity Plus: hDFCGF Assay for Collagen III Biomarker Activity (AID 2283056). The following applies: primary human foreskin fibroblasts; actives raise or lower the signal. The gist of the method: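 ELISA readout of Collagen III in human dermal (foreskin) fibroblasts, taken 24 h post-treatment. Gain or loss relative to DMSO vehicle fitted in both directions.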

Read-out in experiment [16]: Epidermal growth factor receptor (EGFR), EGFR (gene 1956)
Kind of experiment: BSK_hDFCGF_EGFR: BioMAP Diversity Plus: hDFCGF Assay for Epidermal growth factor receptor (EGFR) Biomarker Activity (AID 2283057). The following applies: primary human foreskin fibroblasts; actives raise or lower the signal. The gist of the method: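 Primary human foreskin fibroblasts were exposed to compound for 24 h, after which cell-surface EGFR was quantified by ELISA. Activity was fitted bidirectionally against the DMSO negative control as baseline.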

Read-out in experiment [17]: Interleukin-8 (IL8), CXCL8 (gene 3576)
Description: BSK_hDFCGF_IL8: BioMAP Diversity Plus: hDFCGF Assay for Interleukin-8 (IL8) Biomarker Activity (AID 2283058). The following applies: primary human foreskin fibroblasts; actives raise or lower the signal. Summed up:
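IL-8 levels read by ELISA at 24 hours after dosing human skin fibroblast cultures. Parallel SRB staining assessed overt cytotoxicity, and gain or loss of signal was fitted against DMSO control.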

A short description of experiment [18]: BSK_hDFCGF_Proliferation: Cell Proliferation Assessment in the BioMAP Diversity Plus: hDFCGF Assay (AID 2283059).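 Also: curves fitted for both rise and fall of signal versus DMSO baseline.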 As to conditions: primary human foreskin fibroblasts. Summed up: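 Primary human foreskin fibroblasts, sub-confluent; […]; 10% TCA fix, 0.1% SRB stain, A560 total protein. Gain/loss fitted bidirectionally vs DMSO control.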
Read-out in experiment [19]: Macrophage colony-stimulating factor (MCSF), CSF1 (gene 1435)
Kind of experiment: BSK_hDFCGF_MCSF: BioMAP Diversity Plus: hDFCGF Assay for Macrophage colony-stimulating factor (MCSF) Biomarker Activity (AID 2283060). As to conditions: primary human foreskin fibroblasts; actives raise or lower the signal. The gist of the method:
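M-CSF levels read by ELISA at 24 h post-dosing in human skin fibroblasts. Parallel cultures stained with SRB assessed cytotoxicity at the same time point; response fitted in both directions against the DMSO baseline.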

The nature of experiment [20]: BSK_hDFCGF_SRB: Viability Assessment in the BioMAP Diversity Plus: hDFCGF Assay (AID 2283061).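 Also: cells exposed to compound for 24 h before the read.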 As to conditions: primary human foreskin fibroblasts. The gist of the method:
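Viability was read as total protein: after 10% TCA fixation, wells were stained with 0.1% sulforhodamine B and read at 560 nm. Primary human foreskin fibroblasts were dosed for 24 h, with bidirectional fitting versus DMSO.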

Take `COc1cc(C(=O)NC2CCN(C)CC2)ccc1Nc1ncc2c(n1)N(C1CCCC1)CC(F)(F)C(=O)N2C`: the AC50 in [1] is 19.2 µM (active); in [2], 9.13 µM (active); in experiment [3], 18.6 µM (active); in experiment [4], 6.15 µM (active); in experiment [5], 25.1 µM (active); in experiment [6], 1.67 µM (active). For the same compound, the AC50 is 20.8 µM (active) in experiment [7]; 31.9 µM (active) in experiment [8]; 27.5 µM (active) in [9]; 14.2 µM (active) in experiment [11]; 11.9 µM (active) in [12]; 24.2 µM (active) in experiment [13]. In addition, the AC50 is 14.1 µM (active) in experiment [14]; 19 µM (active) in [15]; 23.8 µM (active) in experiment [17]; 4.95 µM (active) in [18]; 14.9 µM (active) in experiment [19]; 16 µM (active) in [20]. In addition, the outcome in [10] and in experiment [16] was inactive.

On to `Oc1ccccc1`, for which the result in experiment [1], in [2], in experiment [3], in [4], in experiment [5] and in experiment [6] was inactive. Moreover, the result in experiment [7], in experiment [8], in experiment [9], in [10], in [11] and in experiment [12] was inactive. For the same compound, the outcome in [13], in [14], in experiment [15], in [16], in [17] and in experiment [18] was inactive. For the same compound, the result in [19] and in experiment [20] was inactive.

In the case of `O=C(O)Cc1cc(I)c(Oc2ccc(O)c(I)c2)c(I)c1`, the result in experiment [1], in experiment [2], in experiment [3], in [4], in experiment [5] and in [6] was inactive. In addition, the result in [7], in [8], in experiment [9], in experiment [10], in experiment [11] and in [12] was inactive. Further, the outcome in [13], in [14], in [16], in [17] and in experiment [19] was inactive. Also, the AC50 is 8.91 µM (active) in experiment [15], 13.7 µM (active) in [18] and 20.2 µM (active) in [20].

As to `CC(O)CC(C)(C)O` (stereo not given), the outcome in [1], in experiment [2], in experiment [3], in experiment [4], in [5] and in experiment [6] was inactive. Moreover, the result in [7], in experiment [8], in experiment [9], in [10], in experiment [11] and in [12] was inactive. In addition, the result in experiment [13], in [14], in experiment [15], in [16], in experiment [17] and in experiment [19] was inactive. Besides, in experiment [20], the result was inactive. In addition, in [18], the AC50 was 14.1 µM (active).

For `CCCCCc1ccc(N)cc1`, the outcome in experiment [1], in [2], in experiment [3], in experiment [4], in experiment [5] and in experiment [6] was inactive. Besides, the result in experiment [7], in [8], in experiment [9], in experiment [10], in experiment [11] and in experiment [13] was inactive. The outcome in experiment [14], in experiment [15], in experiment [17], in experiment [19] and in experiment [20] was inactive. Besides, the AC50 in experiment [12] is 20 µM (active); in experiment [16], 0.0546 µM (active); in [18], 9.38 µM (active).

In the case of `Cc1cc2c(cc1C(F)(F)F)N(C(=O)Nc1ccc(Oc3cccnc3C)nc1)CC2`, the result in [1], in [7], in experiment [8], in experiment [11], in experiment [15] and in experiment [16] was inactive. Besides, the outcome in experiment [17] and in [19] was inactive. Also, the AC50 is 16.6 µM (active) in experiment [2]; 30.6 µM (active) in [3]; 3.81 µM (active) in experiment [4]; 28.3 µM (active) in experiment [5]; 13.8 µM (active) in experiment [6]; 26.3 µM (active) in [9]. Also, the AC50 in [10] was 5.04 µM (active); in experiment [12], 18.4 µM (active); in experiment [13] it was 25 µM (active); in experiment [14], 31.1 µM (active); in experiment [18], 1.94 µM (active); in [20], 27.6 µM (active).

As to `CCO[Si](CCCNC(N)=O)(OCC)OCC`, the result in [1], in experiment [2], in experiment [3], in experiment [4], in [5] and in experiment [6] was inactive. Moreover, the result in experiment [7], in experiment [8], in experiment [9], in experiment [10], in [11] and in experiment [12] was inactive. Further, the result in experiment [13], in [14], in experiment [15], in experiment [16], in experiment [17] and in experiment [18] was inactive. Moreover, the outcome in experiment [19] and in experiment [20] was inactive.

Usually AC50 stands for the concentration giving half of the maximal activity seen.
